Experimental data published in the supplement of paper PMC12669032.
“And” between values parts separate entries of the source, which are not always exact repeats. Equal values may be shown once.

System: Parabacteroides merdae
Test: growth AUC relative to DMSO control (median of replicates) (fraction); higher = more growth (less inhibition), active = hit call of the paper
Details: 20 µM; 24 h;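 active = AUC reduced over 20% with Padj below 0.05 in at least 2 of 3 replicates; inactive = otherwise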
In short: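 Gut bacterial monocultures were grown anaerobically at 37 °C in mGAM, starting at OD600 0.05, with 20 µM compound (1% DMSO) in round-bottom 96-well plates under pierced gas-permeable seals. OD600 was read hourly for 24 h. Area under the growth curve (minimum OD set to 0) was normalised to the plate median of DMSO controls, or to row and column medians on the industrial chemical plate. The value is the median of three biological replicates grown on separate days.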

Structure (SMILES)	growth AUC
COP(N)(=O)SC (centres undefined)	1.06 (inactive)
COc1cc(OC)n2nc(S(=O)(=O)Nc3c(Cl)ccc(C)c3Cl)nc2n1	0.986 (inactive)
CC(C)N(C(=O)SCC(Cl)=C(Cl)Cl)C(C)C	0.947 (inactive)
O=S(=O)(c1ccc(O)cc1)c1ccc(O)cc1	0.974 (inactive)
CN(C)NC(=O)CCC(=O)O	1.02 (inactive)
CCN(CC)c1nc(C)cc(OP(=S)(OC)OC)n1	0.962 (inactive)
Clc1cccc(Cl)c1Cl	1.01 (inactive)
CCN(CC)C(=S)[S-].O.O.O.[Na+]	0.873 (inactive)
C#CCC1=C(C)C(OC(=O)C2C(C=C(C)C)C2(C)C)CC1=O (centres undefined)	0.946 (inactive)
CCOc1ccccc1OS(=O)(=O)NC(=O)Nc1nc(OC)cc(OC)n1	1.02 (inactive)
CNC(=O)Oc1cc(C)cc(C(C)C)c1	0.992 (inactive)
CCCCN(CC)c1c([N+](=O)[O-])cc(C(F)(F)F)cc1[N+](=O)[O-]	1 (inactive)
O=C(O)CCl	1.02 (inactive)
CC[C@H](C)[C@H]1O[C@]2(C=C[C@@H]1C)C[C@@H]1C[C@@H](C/C=C(\C)[C@@H](O[C@H]3C[C@H](OC)[C@@H](O[C@H]4C[C@H](OC)[C@@H](NC)[C@H](C)O4)[C@H](C)O3)[C@@H](C)/C=C/C=C3\CO[C@@H]4[C@H](O)C(C)=C[C@@H](C(=O)O1)[C@]34O)O2.O=C(O)c1ccccc1	0.345 (active)
CON(C)C(=O)Nc1ccc(Cl)c(Cl)c1	1 (inactive)
CCCCOC(=O)[C@@H](C)Oc1ccc(Oc2ccc(C#N)cc2F)cc1	0.971 (inactive)
Clc1cc(Cl)c(Cl)c(Cl)c1	0.941 (inactive)
CN(C)C(=O)Nc1cccc(C(F)(F)F)c1	1 (inactive)
CN(C)C(=O)Nc1cccc(OC(=O)NC(C)(C)C)c1	0.959 (inactive)
CCOP(=O)(NC(C)C)Oc1ccc(SC)c(C)c1 (centres undefined)	0.966 (inactive)

Structure (SMILES)	growth AUC
ClCC(Br)CBr (centres undefined)	0.996 (inactive)
O=[N+]([O-])c1c(Cl)c(Cl)cc(Cl)c1Cl	1.01 (inactive)
CCS(=O)c1c(C#N)nn(-c2c(Cl)cc(C(F)(F)F)cc2Cl)c1N (centres undefined)	0.965 (inactive)
CNC(=O)Oc1cccc2c1OC(C)(C)C2O (centres undefined)	1.09 (inactive)
CCOP(=O)(SC(C)CC)N1CCSC1=O (centres undefined)	1.01 (inactive)
CCOP(=O)(OCC)ON1C(=O)c2cccc3cccc(c23)C1=O	0.794 (active)
O=C(O)C(F)(F)C(F)(F)C(F)(F)C(F)(F)C(F)(F)C(F)(F)F	1.03 (inactive)
O=S1OC[C@@H]2[C@H](CO1)[C@]1(Cl)C(Cl)=C(Cl)[C@@]2(Cl)C1(Cl)Cl (some centres undefined)	0.977 (inactive) and 0.917 (inactive)
O=C(O)c1ccccc1C(=O)Nc1cccc2ccccc12	0.987 (inactive)
CCCCN(CCCC)SN(C)C(=O)Oc1cccc2c1OC(C)(C)C2	0.951 (inactive)
C[n+]1ccc(-c2cc[n+](C)cc2)cc1.O.[Cl-].[Cl-]	0.954 (inactive)
CCC(C)(CC)c1cc(NC(=O)c2c(OC)cccc2OC)on1	0.939 (inactive)
CNC(=O)Oc1cc(C)c(SC)c(C)c1	0.912 (inactive)
COC(=O)C(C)(Cl)Cl	1.04 (inactive)
Cc1cc(Cl)ccc1N=CN(C)C	0.988 (inactive)
Nc1cc(Cl)cc(Cl)c1	1.04 (inactive)
CCCCCCCCCc1ccc(O)cc1	0.971 (inactive)
COc1c(Cl)ccc(Cl)c1Cl	0.981 (inactive)
CC(C)(C)c1cc([N+](=O)[O-])cc([N+](=O)[O-])c1O	0.942 (inactive)
